Records with an inconclusive call do not appear. The source made the active and inactive calls. How the source made its calls, unless noted: active means hit-call score of the fitted dose curve at least 0.9, where 1 is the maximum; inactive means score below 0.9.

As a reminder, the AC50 is the concentration giving half of the maximal activity seen.

The test system of experiment [1] is SRY-box transcription factor 2 (SOX2) Protein Expression, Deisenroth Lab, SOX2 (gene 6657). In words: CCTE_Deisenroth_DEVTOX-GLR_Endo_SOX2: CCTE's DevTox GLR-Endo Assay Evaluation of SRY-box transcription factor 2 (SOX2) Protein Expression, Deisenroth Lab (AID 2284412; active means hit-call score of the fitted dose curve at least 0.9, where 1 is the maximum). The gist of the method:
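RUES2-GLR human pluripotent cells were seeded 24 h, then differentiated 48 h with two chemical exposures 24 h apart. Cells were fixed, nuclei stained and imaged by high-content microscopy. Endpoint is %SOX2+ cells over cell count, minus 0.2% DMSO control; 10-point series 1 nM–200 uM.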

For experiment [2], the system named is SRY-box transcription factor 17 (SOX17) Protein Expression, Deisenroth Lab, SOX17 (gene 64321). In words: CCTE_Deisenroth_DEVTOX-GLR_Endo_SOX17: CCTE's DevTox GLR-Endo Assay Evaluation of SRY-box transcription factor 17 (SOX17) Protein Expression, Deisenroth Lab (AID 2284413). Summed up: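 Seed RUES2-GLR cells 24 h; start endoderm differentiation; dose at 0 and 24 h (1 nM - 200 uM, 10 points); fix at 48 h, stain nuclei, image 5 fields/well; compute SOX17+/total cells vs 0.2% DMSO.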

Experiment [3] concerns Brachyury (BRA) Protein Expression, TBXT (gene 6862). In words: CCTE_Deisenroth_DEVTOX-GLR_Endo_BRA: CCTE's DevTox GLR-Endo Assay Evaluation of Brachyury (BRA) Protein Expression, Deisenroth Lab (AID 2284417). Summed up:
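RUES2-GLR human pluripotent cells, seeded 24 h, then differentiated 48 h in defined media with two chemical exposures 24 h apart (10-point series, 1 nM - 200 uM). Fixed, nuclear-stained, imaged; endpoint is percent BRA+ cells minus 0.2% DMSO control.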

Experiment [4] in a line: CCTE_Deisenroth_DEVTOX-GLR_Endo_CellCount: Viability Assessment in CCTE's DevTox GLR-Endo Assay, Deisenroth Lab (AID 2284420). Summed up: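 RUES2-GLR human pluripotent cells seeded 24 h, then differentiated 48 h with two chemical exposures at 24 h intervals (10-point, 1 nM - 200 uM). Fixed, nuclear-stained, imaged; nuclei counts give % change in cell count versus 0.2% DMSO.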

For experiment [5], the system named is SRY-box transcription factor 17 (SOX17) Protein Expression, Deisenroth Lab, SOX17 (gene 64321). In words: CCTE_Deisenroth_DEVTOX-GLR_Pluri_SOX17: CCTE's DevTox GLR-Pluri Assay Evaluation of SRY-box transcription factor 17 (SOX17) Protein Expression, Deisenroth Lab (AID 2284427; active means hit-call score of the fitted dose curve at least 0.9, where 1 is the maximum). On the procedure: CCTE_Deisenroth_DEVTOX-GLR_Pluri assay is a cell-based, multiplex-readout assay that uses RUES2-GLR, a human pluripotent cell line, with measurements taken at 48 hours after chemical dosing in a 384-well microplateCCTE_Deisenroth_DEVTOX-GLR_Pluri_SOX17 is 1 of 4 assay components calculated from the CCTE_Deisenroth_DEVTOX-GLR_Pluri assay and it measures an the percentage of cells in an endoderm state. Using a type of inducible fluorescent protein reporter, gain-of-signal activity can be used to understand changes in gene expression with fluorescent microscopy. The percentage of SOX17+ cells are determined by calculating the number of SOX17+ cells divided by the cell count. To generalize the intended target to other relatable targets, this assay component is annotated to the transcription factor intended target family, where the subfamily is SRY-related HMG-box.Data from the assay component CCTE_Deisenroth_DEVTOX-GLR_Pluri_SOX17 was analyzed as 1 assay endpoint. The endpoint is the percent SOX17+ cell population minus the 0.2% DMSO control in the CCTE_Deisenroth_DEVTOX-GLR_Pluri assay. This assay endpoint can be referred to as a secondary readout since this assay has produced multiple assay endpoints where this one serves as a measure of endoderm differentiation.
(§1) All assay protocols are aligned to the DevTox GLR-Endo assay workflow. Cells are seeded into 384-well microplates for 24 hours prior to initiating differentiation in defined media for a total duration of 48 hours. A total of two chemical exposures are administered in 24-hour intervals during the 48-hour differentiation period. At the assay termination point, cells are fixed and stained with a fluorescent dye demarcating the nucleus. High-content imaging is used to acquire brightfield and fluorescent channel images across 5 fields per well. Cell identification and mean biomarker fluorescence intensities are calculated with image analysis software to determine the total cell counts for viability assessment and the biomarker expression frequency for each lineage-dependent assay. […]

The test system of experiment [6] is SRY-box transcription factor 2 (SOX2) Protein Expression, Deisenroth Lab, SOX2 (gene 6657). The experiment is described as follows: CCTE_Deisenroth_DEVTOX-GLR_Pluri_SOX2: CCTE's DevTox GLR-Pluri Assay Evaluation of SRY-box transcription factor 2 (SOX2) Protein Expression, Deisenroth Lab (AID 2284428). The gist of the method: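 Human pluripotent RUES2-GLR cells were seeded 24 h, then differentiated 48 h in defined media with two chemical doses at 24-h intervals (10-point, 1 nM–200 uM). Nuclear-stained cells were imaged; SOX2+ cells/cell count gave percent change versus 0.2% DMSO control.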

The subject of experiment [7] is Brachyury (BRA) Protein Expression, Deisenroth Lab, TBXT (gene 6862). The experiment is described as follows: CCTE_Deisenroth_DEVTOX-GLR_Pluri_BRA: CCTE's DevTox GLR-Pluri Assay Evaluation of Brachyury (BRA) Protein Expression, Deisenroth Lab (AID 2284429; active means hit-call score of the fitted dose curve at least 0.9, where 1 is the maximum). The gist of the method: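 An inducible fluorescent BRA reporter in RUES2-GLR cells tracks mesoderm differentiation. Compounds (10 concentrations, 1 nM - 200 uM) are dosed twice within a 48-h differentiation. The endpoint subtracts the 0.2% DMSO control from percent BRA+ cells.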

The nature of experiment [8]: CCTE_Deisenroth_DEVTOX-GLR_Pluri_CellCount: Viability Assessment in CCTE's DevTox GLR-Pluri Assay Evaluation of Total Cell Counts, Deisenroth Lab (AID 2284430). On the procedure:
CCTE_Deisenroth_DEVTOX-GLR_Pluri assay is a cell-based, multiplex-readout assay that uses RUES2-GLR, a human pluripotent cell line, with measurements taken at 48 hours after chemical dosing in a 384-well microplateCCTE_Deisenroth_DEVTOX-GLR_Pluri_CellCount is 1 of 4 assay components calculated from the CCTE_Deisenroth_DEVTOX-GLR_Pluri assay and it measures cell count. Using fluorescent nuclei staining, gain-of-signal activity can be used to understand changes in cell viability with fluorescent microscopy. It is designed to make measurements of nuclei counts as a surrogate for cell number, as detected with optical fluorescence microscopy by Perkin Elmer Harmony nuclei detection algorithm. To generalize the intended target to other relatable targets, this assay component is annotated to the cell cycle intended target family, where the subfamily is cytotoxicity.Data from the assay component CCTE_Deisenroth_DEVTOX-GLR_Pluri_CellCount was analyzed as 1 assay endpoint. The endpoint the percent change in the cell count relative to the 0.2% DMSO control in the CCTE_Deisenroth_DEVTOX-GLR_Pluri assay. Furthermore, this assay endpoint can be referred to as a primary readout, because this assay has produced multiple assay endpoints where this one serves as a measure of cytotoxicity.
as §1

For a further experiment, the system named is TTR (gene 7276). The experiment is described as follows: CCTE_GLTED_hTTR_0.125uM: CCTE's human Transthyretin (hTTR) Inhibition Assay, with 0.125uM TTR, Great Lakes Toxicology and Ecology Division (GLTED) Lab (AID 2284431).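 Further: hits lower the fluorescence signal relative to DMSO baseline.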 The gist of the method:
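Cell-free displacement of the fluorescent probe ANSA from human TTR (0.125uM) after 2 h incubation with test chemical. Fluorescence read at 380 nm excitation/475 nm emission; loss of signal fitted relative to DMSO baseline.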

In the case of `CC(C)(c1ccc(O)cc1)c1ccc(O)cc1`, the AC50 in experiment [1] was 64.4 µM (active); in [2] it was 50.8 µM (active); in [3], 83.8 µM (active); in experiment [4] it was 35.5 µM (active); in [5], 29.3 µM (active); in experiment [6], 38.9 µM (active). The values for the AC50 (in [7]; in experiment [8]; with TTR (gene 7276)) were 38.4 µM (active), 19.7 µM (active) and 7.82 µM (active), respectively.

As to `COC(=O)c1ccc(I)cc1S(=O)(=O)NC(=O)Nc1nc(C)nc(OC)n1`, the AC50 with TTR (gene 7276) was 1.8 µM (active).

In the case of `N#CSCSc1nc2ccccc2s1`, in the experiment with TTR (gene 7276), the AC50 was 10.1 µM (active).

`O=C(O)C1(C(=O)Nc2ccc(Cl)cc2Cl)CC1`: the AC50 with TTR (gene 7276) is 8.06 µM (active).

Regarding `CCCCC(CC)COC(=O)c1ccccc1C(=O)O` (stereo not given), the AC50 in experiment [2] was 100 µM (active); in experiment [3], 160 µM (active); in experiment [4], 109 µM (active); in experiment [5], 100 µM (active); in experiment [6] it was 100 µM (active); in experiment [7] it was 70.4 µM (active). Further, the AC50 with TTR (gene 7276) is 1.44 µM (active). The outcome in [8] was inactive.

`CC(C)CCCCCCc1ccc(O)cc1`: the AC50 in the experiment with TTR (gene 7276) is 1.87 µM (active).

As for `OB(O)O`, the call in experiment [2], in [4], in experiment [5], in [6], in experiment [7] and in experiment [8] was inactive. Also, the AC50 in [3] was 30.5 µM (active).

For `CCCN(CCC)c1c([N+](=O)[O-])cc(C(F)(F)F)c(N)c1[N+](=O)[O-]`, the AC50 in the experiment on TTR (gene 7276) was 0.348 µM (active).

Turning to `O=C(Nc1ccc([N+](=O)[O-])cc1Cl)c1cc(Cl)ccc1O`, the AC50 in the experiment with TTR (gene 7276) is 0.633 µM (active).

These data come from PubChem BioAssay (EPA / NIEHS).
